From PubChem BioAssay
The list is not random: actives were taken first. Their share in the collection is about 1.6%.
eIF4E-4G inh: eIF4E–eIF4G protein interaction inhibitors, primary screen, biochemical, uHTS, TR-FRET, eIF4GI fragment | TR-FRET eIF4E-eIF4GI(517-606) binding, 2 h | inhibition, % at 21.7 µM | 0.37% of 220,000 active;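 active means inhibition above about 30%, limit read from the data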;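 further: 0% = full FRET control wells and 100% = background wells lacking eIF4GI fragment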
PABP1 MLLE inh: inhibitors of PABP1 MLLE–PAM2 peptide binding, primary screen, biochemical, fluorescence polarization, FITC-PAM2, GST-MLLE; 0.36% of 360,000 active; Polyadenylate-binding protein 1 (Homo sapiens), P11940; AID 588489, 2011; inhibition, % at 20 µM; in the data active means inhibition above about 35%, passing the limit was not always enough;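 further: plate controls were DMSO wells with GST-MLLE for no effect and wells lacking GST-MLLE protein for full effect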
PABP polyA inh: PABP poly(A) RNA binding inhibitors, primary screen, biochemical, fluorescence polarization, uHTS; Polyadenylate-binding protein 1 (Homo sapiens), P11940; calls only at 35 µM; 1% of 290,000 active; AID 2014, 2009;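 further: calls also rest on retests at 20 µM and on dose response follow-up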
PERK inh: block of dimerizer-induced PERK translation repression, primary screen, PERK inhibitor project, CHO PERK-DD cells, SEAP luminescence, HTS; Eukaryotic translation initiation factor 2-alpha kinase 3 (Homo sapiens), Q9NZJ5; CHO PERK-DD fusion, SEAP luminescence translation reporter; inhibition, % at 5.6 µM; 0.17% of 220,000 active;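 active means inhibition above the mean inhibition of all tested compounds plus 3 SD, set separately per screening campaign, cut at about 2.9% in these data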;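 further: PERK kinase domain activated by AP20187 dimerizer at 100 nM; 0% = DMSO with dimerizer and 100% = rapamycin at 8.4 µM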
eIF4H inh: human eIF4H binding inhibitors, primary screen, translation initiation inhibitor project, biochemical, uHTS, fluorescence polarization; 0.94% of 290,000 active; eIF4H fluorescence polarization binding assay; inhibition, % at 35 µM; Eukaryotic translation initiation factor 4H (Homo sapiens), Q15056;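 further: calls also rest on retests at 20 µM and on dose response follow-up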
* = called active by the depositor; i = inactive; u = inconclusive; x = no result given; + = active, no number. Unless noted, how the calls were made is not given here.

SMILES	eIF4E-4G inh	PABP1 MLLE inh	PABP polyA inh	PERK inh	eIF4H inh
CCSc1nc2sc3c(c2c(=O)n1CC)CCC3	x	2.5	i	x	12.8
CCOC(=O)C1=C(O)/C(=C/c2ccc(CNC(=O)C(=O)Nc3ccc(C)cc3)o2)N=C1C	-19.0	-16.9	i	1.1	103.4*
CCN(CC)c1ccc2nc3ccccc3[n+](CC)c2c1	x	-112.8	+	x	38.9
COc1ccc(-n2nnnc2SCC(=O)NCc2ccco2)cc1OC	-6.3	-10.2	i	-0.1	4.7
COc1ccc(C)cc1N(CC(=O)NCCN1CCOCC1)S(=O)(=O)c1ccccc1	x	18.7	x	x	x
CC(C)CC(NC(=O)c1ccccc1)C(=O)N/N=C/c1ccco1 (centres undefined)	10.5	-7.6	+	-0.2	57.8*
CC(Oc1ccccc1Cl)C(=O)Nc1ccc(S(=O)(=O)N2CCN(C)CC2)cc1 (centres undefined)	x	39.6*	x	x	x
CC1=CC(=O)C=CC1=Nc1ccc(N(C)C)cc1	x	50.7*	x	x	x
CC(C)(C)c1ccc(C(=O)Oc2ccccc2CCC(=O)O)cc1	1.5	-2.7	i	3.4*	-3.5
Cc1cccc(NC(=S)NC(=O)c2cccs2)n1	4.8	40.8*	i	0.0	1.3
Oc1cccc(C=Nc2cccc3ccccc23)c1O	x	35.2	+	x	64.7*
CN(C)c1ccc(/C=C/c2ccc3c4ccccc4ccc3[n+]2-c2ccccc2)cc1	74.7*	-107.1	i	-2.1	12.8
CCCn1nc(C(=O)Nc2ccc(S(=O)(=O)Nc3nccs3)cc2)c2ccccc2c1=O	-0.1	-38.9	+	-0.9	57.6*
Cc1ccc(S(=O)(=O)C(C#N)c2nc3ccccc3nc2N2CC(C)OC(C)C2)cc1C (centres undefined)	3.7	11.0	+	0.7	85.0*
CN(C(=O)CN1C(=O)S/C(=C\c2ccccc2Cl)C1=O)C1CCS(=O)(=O)C1 (centres undefined)	x	11.8	i	x	-17.6
Cc1cc2cc(CNC(=O)c3ccc(S(=O)(=O)N4CCOCC4)cc3)ccc2n1C	1.7	46.8*	i	-0.3	18.2
O=C(Nc1ccc(S(=O)(=O)Nc2nccs2)cc1)c1nn(-c2ccccc2)ccc1=O	x	-35.5	i	x	77.1*
Oc1c(Br)cc(Br)cc1/C=N/Nc1ccc(Cl)nn1	x	1.8	i	x	-5.8
O=C(CNS(=O)(=O)c1ccc(Br)cc1)OCc1cc(=O)n2cc(Br)ccc2n1	23.0	x	i	0.7	70.6
COc1cc(C)c(CNc2ccc(OC)c(OC)c2)cc1C	12.5	x	+	0.9	63.2*
Cc1ccc(N=Cc2cccc(O)c2O)c(C)c1	x	5.0	+	1.0	99.2*
O=[N+]([O-])c1ccc(CSCc2ccc([N+](=O)[O-])cc2)cc1	x	0.6	x	x	x
COc1ccc2[nH]c3c(=O)n(CCCCC(=O)NCCN4CCCC4)c(=S)[nH]c3c2c1	7.2	19.1	i	1.4	11.5
CC(C)(C)c1ccc(OCC(=O)N(Cc2cccs2)C2CCS(=O)(=O)C2)cc1 (centres undefined)	x	-4.2	i	x	-12.3
O=S(=O)(Nc1nccs1)c1ccc(NS(=O)(=O)c2c(F)cc(F)c(Cl)c2F)cc1	x	1.2	x	x	x
SMILES	eIF4E-4G inh	PABP1 MLLE inh	PABP polyA inh	PERK inh	eIF4H inh
S=c1[nH]nc(-c2ccc(Cl)cc2)n1/N=C/c1cccs1	95.5*	-73.8	i	2.1	-6.6
CCOC(=O)CCSc1nc(-c2ccc3c(c2)OCO3)cc(C(F)(F)F)c1C#N	-16.5	-4.6	i	1.7	-6.2
Cc1cccc(NC(=O)CSc2nnc(-c3ccco3)c(-c3ccco3)n2)c1C	19.7	33.1	+	0.5	91.1*
CCc1nnc(NC(=O)CSc2ccc(-c3cccs3)nn2)s1	0.6	32.5	+	1.1	u
CSc1nc(O)c(C2OC(=O)c3ccccc32)c(=O)[nH]1 (centres undefined)	-2.5	3.8	i	2.9*	-4.4
CCC(C)Nc1nnnc2c1sc1nc3c(cc12)COC(C)(C)C3 (centres undefined)	1.4	-4.8	i	0.6	85.3*
O=C(COc1ccc(Br)cc1)NCC1COc2ccccc2O1 (centres undefined)	x	6.7	x	x	x
CCOC(=O)CC(=O)CSc1nc(-c2ccc3c(c2)OCO3)cc(C(F)(F)F)c1C#N	10.9	5.1	+	0.3	u
CC(C)NC(=O)c1ccc2c(c1)N(Cc1ccccc1)C(=O)C(C)(C)O2	x	-0.8	i	x	17.5
